Source: PubChem BioAssay
Pf growth 96h – inhibits malaria parasite growth, 96 h. Potency, µM (series often up to 28.7 µM), for the others: at the highest dose activity change, negative = inhibition, hits mostly inhibitors. actives 6.9% (n = 320,000). P. falciparum luciferase reporter growth, 96 h; also: potency is read from the fitted curve at half-maximal effect; % is scaled to controls: 0 for no effect and ±100 for the full control effect
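Parasite growth measured via integrated firefly luciferase reporter in P. falciparum. Infected erythrocytes at 2% hematocrit, 0.05% parasitemia final were treated 96 hours at 37 C under 5% CO2, and luminescence was read.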
Pf growth 48h – inhibits P. falciparum growth in the first generation, 48 h; P. falciparum luciferase growth in erythrocytes, 48 h; actives 5.9% (n = 310,000); Potency, µM (titrated, usually from 28.7 µM), for the others: at the highest dose activity change, negative = inhibition, most hits filed as inhibitors; AID 504832; also: potency is read from the fitted curve at half-maximal effect; % is scaled to controls: 0 for no effect and ±100 for the full control effect
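Erythrocytes infected with P. falciparum carrying an integrated firefly luciferase reporter (2% hematocrit, 0.1% parasitemia final) were exposed to compounds in RPMI 1640 with 0.5% Albumax at 37 C, 5% CO2. Growth inhibition was scored as reduced luminescence.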
Cycloheximide cs – counter-screen hit for Shiga toxin inhibitors, cycloheximide | max response, % | cell reporter, cycloheximide protein synthesis inhibition counterscreen | actives 12% (n = 300,000); in the data active = max response mostly above about 13%, no sharp cut-off; inactive = mostly below about 14%; also: read at 38.3 µM for the half of the compounds with a filed dose; 0% is about no effect
Shiga inhibitor – Shiga toxin inhibition; Vero cells, Shiga toxin protein synthesis inhibition reporter; inhibition, % at 38.7 µM; actives 9.2% (n = 290,000); AID 2315; in the data active = inhibition mostly above about 28%, no sharp cut-off; inactive = mostly below about 43%; also: 0% is about no effect
NS1 function inh – influenza NS1 inhibition | Potency, µM (titrated, usually from 46.1 µM), without a hit: at the top dose activity, positive = more growth | actives 0.4% (n = 270,000) | AID 2326; calls by dose curve; also: potency is read from the fitted curve at half-maximal effect; actives are rising curves; nearly all actives have a fitted effect of over 50% in size
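OD600 was taken as the measure of yeast growth restored by compound in an NS1-expressing S. cerevisiae strain. Cells had been washed out of glucose medium and diluted 1:100 into galactose -URA medium, pH 6.0.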
An asterisk follows results filed as active; ? = inconclusive; . = no result shown; [ ] = another dose, or the depositor's remark. In the library only some 21% were active in any assay of this set; here they are far more common. Unless noted, calls follow the shape of the dose curve; as a rule, active = well fitted inhibition curve with a large enough effect; inconclusive = small, poorly fitted or top-dose-only effect, or another doubt; inactive = no such curve, though single readings can be large or run the other way.

SMILES	Pf growth 96h	Pf growth 48h	Cycloheximide cs	Shiga inhibitor	NS1 function inh
CCOC(=O)c1c(NC(=S)Nc2ccc(Cl)cc2)sc2c1CCN(C)C2	?	?	-0.8	1.8	-2.3%
COc1ccc(C(=O)Nc2ccccc2N2CCN(C(=O)c3ccccc3)CC2)cc1Br	?	2.08µM*	-0.6	-6.7	-16.6%
O=C(NC1CCSC1=O)c1ccc(Cl)cc1 (stereo not drawn)	-27.7%	.	-2.5	-8.2	0.5%
COc1ccc(NC(=S)N=Nc2c(O)[nH]c3ccccc23)cc1	?	?	3.0	20.7	-0.4%
CC[C@H](C)[C@H](NC(=O)[C@H](C)NC(=O)[C@H](CC(N)=O)NC(=O)[C@H](CCCCN)NC(=O)[C@H](Cc1ccccc1)NC(=O)[C@H](CC(C)C)NC(=O)[C@@H](NC(=O)[C@@H](NC(=O)[C@H](CC(C)C)NC(=O)[C@@H]1CCCN1C(=O)[C@@H](NC(=O)[C@H](CCC(N)=O)NC(=O)[C@H](CO)NC(=O)[C@H](CCCCN)NC(=O)[C@H](CCC(=O)O)NC(=O)[C@H](CO)NC(=O)[C@@H](NC(=O)[C@H](CCSC)NC(=O)[C@H](Cc1ccccc1)NC(=O)CNC(=O)CNC(=O)[C@@H](N)Cc1ccc(O)cc1)[C@@H](C)O)[C@@H](C)O)C(C)C)[C@@H](C)O)C(=O)N[C@H](C(=O)N[C@@H](CCCCN)C(=O)N[C@@H](CC(N)=O)C(=O)N[C@@H](C)C(=O)N[C@@H](Cc1ccc(O)cc1)C(=O)N[C@@H](CCCCN)C(=O)N[C@@H](CCCCN)C(=O)NCC(=O)N[C@@H](CCC(=O)O)C(=O)O)[C@@H](C)CC	.	.	-0.9	-6.3	.
CCc1cccc2c(C(=O)C(F)(F)F)cn(CC(=O)N3CCOCC3)c12	?	24.1%	-2.5	-10.1	-1.8%
COc1cc(S(=O)(=O)NCc2cccnc2)ccc1F	.	29.4%	1.1	-13.6	1.1%
CCNC(=O)C1CN(S(=O)(=O)c2ccccc2)CCN1S(=O)(=O)c1ccccc1 (stereo not drawn)	2.33µM*	12.5%	10.2	-5.5	2.7%
COc1cc2ncnc(Nc3ccc(Cl)cc3F)c2cc1OC	.	.	-2.1	21.0	.
COc1ccc(-c2cn3c(C)c(C(=O)NC(C)(C)C)sc3n2)cc1	91.8%	71.3%	30.2*	40.5*	-1.2%
CN=C1CC(SC)=C1c1ccc(C)cc1	13.6%	7.4%	-1.3	13.8	-6.7%
C[C@@H](C(=O)NC1CCCCC1)N1C(=O)N2CCc3c([nH]c4ccccc34)[C@@]2(C)C1=O	?	45.0%	-3.4	2.7	-1.4%
COc1ccc(N(C(=O)c2snc(C(N)=O)c2N)C(C(=O)NCc2ccccc2)c2ccc(O)cc2)cc1 (stereo not drawn)	9.3%	-12.7%	5.9	-12.6	-1.0%
CNC(=O)CSc1nnc(NC(=O)C2CC(=O)N(c3ccccc3OC)C2)s1 (stereo not drawn)	-18.6%	-5.0%	-3.0	-2.5	3.3%
Cc1csc(NC(=O)c2cccc(C)c2C)n1	387.6%	159.2%	38.0*	54.9	-31.2%
Oc1ccc(-c2n[nH]c(=S)n2-c2ccc3c(c2)OCCO3)c(O)c1	0.0657µM*	0.415µM*	17.1*	35.1*	?
COc1cccc(N/C(SCc2cccc([N+](=O)[O-])c2)=C(/C#N)C(=O)NCc2cccs2)c1	?	10.4µM*	-4.6	-12.1	12.7%
C=CCC(C#N)(c1ccc(OC)c(OC)c1)c1cnccn1 (stereo not drawn)	?	13.1µM*	.	.	.
CC(=O)c1cnc2c(-c3ccccc3)c(-c3ccccc3)nn2c1C	?	-11.1%	-2.1	-5.5	-3.6%
CCN1CCN(C(=O)c2ccc(Cl)c(S(=O)(=O)N(C)c3ccccc3)c2)CC1	?	-7.7%	.	.	.
O=C(CCC1N=C2c3ccccc3N=C(SCc3cccc(Cl)c3)N2C1=O)NCc1ccco1 (stereo not drawn)	.	?	15.4*	24.3	-8.0%
CC(=O)Nc1ccc(NC(=O)CSc2nnnn2-c2ccc(F)cc2)cc1	101.6%	?	5.5	-3.1	3.1%
O=C(Nc1ccc(NC(=O)c2ccc([N+](=O)[O-])cc2[N+](=O)[O-])cc1)c1ccco1	-16.6%	?	-4.2	-6.0	6.2%
O=C(CC(c1ccccc1)c1ccccc1)Nc1ccncc1	10.4µM*	?	-1.9	-6.8	-78.2%
CCc1ccc(NC(=O)Cn2c(=O)n(CCC(=O)NC3CCN(Cc4ccccc4)CC3)c(=O)c3ccccc32)cc1	-11.9%	-12.4%	-0.4	-0.6	-4.9%
SMILES	Pf growth 96h	Pf growth 48h	Cycloheximide cs	Shiga inhibitor	NS1 function inh
O=C(NC1C(=O)NNC1c1ccccc1)c1ccc(F)cc1 (stereo not drawn)	20.3%	37.4%	28.6*	88.0*	-2.0%
Cc1cc(C)nc(NC(=NCCc2c[nH]c3ccccc23)NC(=O)C(C)(C)C)n1	4.65µM*	10.4µM*	-0.6	-8.9	2.1%
COc1ccccc1NC=C1C(=O)OC(C)(C)OC1=O	?	33.3%	36.5*	82.0*	-7.2%
COc1ccnc(CSC(N)=Nc2ccccc2C(F)(F)F)c1	19.5%	12.8%	14.7	22.0*	-11.1%
COC(=O)[C@@]12CCCCN1[C@H](c1ccc(-c3cccc(Cl)c3)c(OC)c1)[C@@H]1C(=O)N(C)C(=O)[C@@H]12	7.38µM*	9.28µM*	.	.	.
COc1cc(/C=C/[N+](=O)[O-])ccc1OCc1cccc(C(=O)O)c1	10.9%	42.5%	83.2*	131.3*	-0.6%
COc1ccccc1/C=C1\SC(=S)N(CCC(=O)N2CCN(C)CC2)C1=O	17.3%	11.7µM*	0.5	-4.7	4.5%
CCOc1ccc2nc(SCC(=O)N(CC(C)C)c3c(N)n(Cc4ccccc4)c(=O)[nH]c3=O)[nH]c2c1	11.7µM*	?	.	.	.
COc1ccc(-c2[nH]ncc2-c2nc(C)cs2)c(O)c1	35.5%	14.6%	1.0	38.9	2.0%
C=Cc1cccc(NC(=O)COc2ccccc2)c1	?	51.7%	34.7*	41.1	-18.2%
Cc1cccc(Nc2ccc([N+](=O)[O-])cn2)c1	14.7%	?	25.5*	63.4*	-36.6%
O=S(=O)(NCCc1ccccc1)c1ccccc1Br	.	.	0.5	-4.6	.
COc1ccc(NC(=O)CCC(=O)N(Cc2ccc(OC)c(OC)c2)c2nccs2)c(OC)c1	2.94µM*	7.3%	-2.4	-16.1	-3.1%
CCC(C(=O)NN1C(=O)c2ccccc2C1=O)c1ccccc1 (stereo not drawn)	-0.9%	24.8%	4.5	25.3	.
CCC1(c2ccc(F)cc2)NC(=O)N(CC(=O)Nc2ccccc2C)C1=O (stereo not drawn)	-12.8%	3.3%	-2.7	-5.3	1.8%
CCCC(=O)NC(c1ccc(C(C)C)cc1)c1ccc2cccnc2c1O (stereo not drawn)	14.7µM*	1.47µM*	-1.6	-9.5	-145.4%
O=C(NCCCN1CCOCC1)Nc1ccc(Cc2ccc(NC(=O)NCCCN3CCOCC3)cc2)cc1	1.65µM*	2.62µM*	-5.2	-12.6	-8.1%
O=[N+]([O-])c1ccc(-c2nc(=S)c3c(o2)CCCC3)cc1	89.6%	15.9%	12.4*	15.9	0.2%
O=C(NNc1nc2ccccc2s1)Nc1ccccc1	174.9%	92.3%	37.0*	28.8*	9.1%
O=C(Oc1ccccc1)c1cccc2cccc(C(=O)Oc3ccccc3)c12	10.4µM*	?	-2.4	12.2	12.3%
Cc1ccc(S(=O)(=O)CC(=O)N(CCCN2CCOCC2)c2nc3c(F)cccc3s2)cc1	31.6%	18.8%	.	.	.
CCOC(=O)Nc1ccc2c(c1)N(C(=O)N(CC)CC)c1ccccc1CC2	?	11.7µM*	-4.8	-14.4	-41.9%
CCOC(=O)N1CCN(C(=O)C2CC(c3cc(OC)ccc3OC)=NO2)CC1 (stereo not drawn)	?	?	-1.5	-7.7	1.6%
Cc1cc(NC(=O)COC(=O)C2CC(=O)N(c3ccccc3)C2)no1 (stereo not drawn)	15.7%	28.5%	-4.3	-8.7	-0.6%
CCn1c2ccccc2c2cc(Nc3cc(C)nc4ncnn34)ccc21	7.1%	0.0738µM*	-5.0	-14.7	-171.4%
COc1ccc(C(=O)n2cc(C(=O)c3cc(C)ccc3O)cn2)cc1	-29.9%	17.5%	-3.4	19.4	-5.1%
